SMILES strings stand for the structures. Values joined by “and” are separate entries in the source; they are usually repeats but may differ in a detail not shown here. Equal values may be shown once. Records with an inconclusive call do not appear. Entries that show only a call come without a potency. More than one record can exist for a structure, and the calls need not agree. Active and inactive are the calls of the source. Calls come from the whole dose curve; as a rule, active = well fitted inhibition curve with a large enough effect; inconclusive = small, poorly fitted or top-dose-only effect; inactive = no such curve, though single readings can be large or run the other way.
Potency is the fitted concentration of half-maximal effect.

The nature of this assay: Primary qHTS for inhibitors of nuclear receptor binding SET domain protein 2 (NSD2) in an RCH-ACV wild type WT cells (2C) (AID 1645877). Note: nearly all actives have a fitted effect of over 70% in size. The following applies: RCH-ACV (leukaemia line) NSD2 WT (2C) viability, CellTiter-Glo, 72 h; series mostly up to 44.9 µM. (In general: In qHTS, concentration-response curves come from the screen itself.)
Take `Cc1csc(NC(=O)c2sc3nc4c(c(C(F)(F)F)c3c2N)CCC4)n1`: the Potency result is “inactive”.
Then `CCCn1c(=O)c2[nH]c(C34CC5CC3C[C@@H](C5)C4)nc2n(CCC)c1=O`, with “inactive”.
Turning to `Cc1cccc(-c2[nH]c(C(C)(C)C)nc2-c2ccc3nccnc3c2)n1`, the Potency was 11.8 µM (active) and 6.51 µM (active).
With `NCCc1ccc(O)c(O)c1` the entry was “inactive”.
With `COc1cc(F)c(F)c(Nc2ccc(I)cc2F)c1NS(=O)(=O)C1(C[C@H](O)CO)CC1` the figure was 25.8 µM (active) and 20.9 µM (active).
Take `COc1ccccc1-c1cccc(-c2c(O)c3cc(C#N)c(Cl)cc3[nH]c2=O)c1`: the Potency entry is “inactive”.
Take `Cc1cc(Nc2nc(N[C@@H](C)c3ncc(F)cn3)ncc2Cl)n[nH]1`: the Potency is 2.05 µM (active) and 3.72 µM (active).
In the case of `CCCCNc1cc(C(=O)O)cc(S(N)(=O)=O)c1Oc1ccccc1`, the Potency result was “inactive”.
With `CS(=O)(=O)c1ccc(C(=O)Nc2ccc(Cl)c(-c3ccccn3)c2)c(Cl)c1` the entry was “inactive”; with `COc1ccccc1[C@H](c1cccc2ccccc12)[C@@](C)(C#N)C(=O)N1CCC(c2cccc(C(F)(F)F)c2)CC1`, “inactive”.
For `COc1ccc(-c2c(-c3ccc(O)cc3O)n[nH]c2C)cc1`, the Potency result was “inactive”.
Turning to `N#CC[C@H](C1CCCC1)n1cc(-c2ncnc3[nH]ccc23)cn1`, the Potency is 18.3 µM (active) and 9.34 µM (active).
With `O=c1n(CCCN2CCN(c3cccc(Cl)c3)CC2)nc2ccccn12` the entry was “inactive”.
In the case of `O=C(NOC[C@H](O)CO)c1ccc(F)c(F)c1Nc1ccc(I)cc1F`, the Potency result was “inactive”.
As for `c1ccc(-c2nn3c(c2-c2ccnc4cc(OCCN5CCOCC5)ccc24)CCC3)nc1`, the Potency was 16.6 µM (active).
`CC(C)(N)C(=O)N[C@H](COCc1ccccc1)C(=O)N1CCC2(CC1)CN(S(C)(=O)=O)c1ccccc12`: the Potency was 14.5 µM (active) and 14.8 µM (active).
Turning to `O=c1[nH]cnc2[nH]ncc12`, the Potency result was “inactive”.
With `CN(C)c1ccc(C2Nc3ccc4ccccc4c3C3=C2C(=O)CC(C)(C)C3)cc1Br` (stereo not drawn), the Potency entry was “inactive”.
On to `Clc1cccc(Cl)c1NC1=NCCN1`, for which the Potency result was “inactive”.
Take `CCc1cc(Nc2nccc(-c3c(-c4ccc(OC)c(C(=O)Nc5c(F)cccc5F)c4)nc4ccccn34)n2)c(OC)cc1N1CCC(N2CCN(S(C)(=O)=O)CC2)CC1`: the Potency result was “inactive and 5.9 µM (active)”.
With `COc1ccc(CC2=NN3C([C@@H](CCc4ccccc4)[C@@H](C)O)=NC(C)C3C(=O)N2)cc1OC` (stereo partly drawn) the entry was “inactive”.
Take `CCN(c1ccccc1)c1cc(NC)[n+](C)c(C)n1`: the Potency result was “inactive”.
With `CCCc1nn(C)c2c(=O)[nH]c(-c3cc(S(=O)(=O)N4CCN(C)CC4)ccc3OCC)nc12` the figure was 10.6 µM (active) and inactive; with `CCOc1cc(N2CCC(O)CC2)ccc1Nc1ncc2c(n1)N(C)c1ccccc1C(=O)N2C`, 2.63 µM (active).
With `Cc1cc(SCc2sc(-c3ccc(C(F)(F)F)cc3)nc2C)ccc1OCC(=O)O` the entry was “inactive”.
Then `C#Cc1cccc(Nc2ncnc3cc(OCCOC)c(OCCOC)cc23)c1`, with 9.44 µM (active).
Turning to `CC(C)C[C@H](NC(=O)[C@@H](O)[C@H](N)Cc1ccccc1)C(=O)O`, the Potency entry was “inactive”.
On to `NCCCC(N)(C(=O)O)C(F)F` (stereo not drawn), for which the Potency result is “inactive”.
On to `COc1cccc2cc(-c3nc(C4CCC(C(=O)O)CC4)n4ncnc(N)c34)[nH]c12` (stereo not drawn), for which the Potency is 4.68 µM (active) and 820 nM (active).
In the case of `N=c1nc(N2CCCCC2)cc(N)n1O`, the Potency result was “inactive”.
For the compound `CC[C@@H](C)[C@H](NC(=O)[C@H](CC1CCCCC1)NC(=O)c1ccno1)C(=O)N1CCC2(CCc3ccccc32)CC1`, the Potency result is “inactive”.
As for `COc1c(Cl)cc2c([nH]c3cnccc32)c1NC(=O)c1cccnc1C`, the Potency was 9.34 µM (active).
For `C1COC(NC(C2CC2)C2CC2)=N1`, the Potency entry is “inactive”.

For the origin of these results see PubChem BioAssay (NCATS).
